# Test results published in the OligoGym collection.
# Target: TMEM90B
# Assay: pooled miR-30 sensor sort-seq; sequence = guide strand
# Details: shRNA
# Also: reference of the scale not given here.
row,Sequence,sensor-assay potency score (higher = more potent)
1,TATTTCTCAGCATTCATCTGGT,0.677
2,TTTCTCAGCATTCATCTGGTAA,-0.53
3,ATCATTTGTACTGTACAGCATC,-1.17
4,TGTGTCGCTTGAGTAGTCGCTC,0.302
5,TTGTATATTGCTAATGCGGTGG,-0.114
6,TTCATCTGGTAACTTAAGCAGC,-0.817
7,TTATTTCTCAGCATTCATCTGG,0.827
8,TCGATGAAGGTGGTCTCGCAGC,-1.08
9,TAGAGGATGATGTTGGGCCGGT,-0.523
10,TCACTCTCTGTGTCGCTTGAGT,-1.01
11,TTAATTAAACCATTCCTCTTGC,0.249
12,TTGAGTAGTCGCTCTCCAGCTC,-0.0875

# Target: TMOD3
# Assay: as above
# Details: shRNA
row,Sequence,sensor-assay potency score (higher = more potent)
1,TAGTTCTCTTCAAACTCTCTTC,-0.63
2,TTTTTGTTATAGCATTAGCTGC,-1.37
3,TTACAGAACTTTGTATTCGTTA,0.0652
4,TTACAATTTGATAACAACTAAA,-1.42
5,TAGGGCACATAGTCTTCCCTGT,-0.185
6,TATAGCATTAGCTGCTCTGGTT,-0.335
7,TTTTCTTCTGTAAAAGTCTGTA,-0.198
8,TTATATTACAGAACTTTGTATT,-0.879
9,TTCAACAAGATGAGCATCGTTT,-0.31
10,TAACGCATCAATCAGTGCCAGA,-1.33
11,TTTCATTATCTCTTAACGCATC,-0.758
12,TTTTTCTTCTGTAAAAGTCTGT,0.6

# Target: TNFAIP2
# Assay: as above
# Details: shRNA
row,Sequence,sensor-assay potency score (higher = more potent)
1,TAATTCGTCAGCTGCTTGCCTC,-0.825
2,TCAACATACATACAAAAGCAGT,-1.49
3,TTCTGTCTTCCATTCCACCATT,-1.13
4,TATCTGTGAGCCCAAGTCCAGC,-1.63
5,TCGGACATGTAAACAAACCAAG,-1.46
6,TTCTGCTCCATGGACATCCGGA,-0.115
7,TAGCTCCAGAGCTCGGTCCATC,-1.52
8,TCAATCTTGATGGCACTGGGGT,-0.553
9,TTTCTCTTCCAGTTCTGTCTTC,-0.182
10,TATCGTTTACAAAGAGTCCTTG,-0.0149
11,TTGGCAATAACATTGGCCCTGT,-0.0405
12,TATCAAACACGCTAACTCCTAC,-0.68
